Hits are enriched below; roughly 3.5% of the tested compounds scored in any of these assays.
PG9 binder – small molecules binding HIV-1 gp120 antibody PG9; TR-FRET gp120-PG9 antibody binding; inhibition, % at 6.7 µM; 360,000 tested, 0.43% active; in the data active = inhibition above about 8.5%
UHRF1 binding – blocks human UHRF1 binding to methylated DNA; Q96T88; inhibition, % at 4.4 µM; UHRF1 binding to methylated oligo, TR-FRET; AID 687016; 370,000 tested, 0.75% active; in the data active = inhibition above about 21%;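 also: UHRF1 SRA domain binding a hemimethylated CpG hairpin DNA probe; 0% = median of test compound wells and 100% = reference inhibitor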
Target sequence (Q96T88 whole entry, looked up, the tested form may be a part): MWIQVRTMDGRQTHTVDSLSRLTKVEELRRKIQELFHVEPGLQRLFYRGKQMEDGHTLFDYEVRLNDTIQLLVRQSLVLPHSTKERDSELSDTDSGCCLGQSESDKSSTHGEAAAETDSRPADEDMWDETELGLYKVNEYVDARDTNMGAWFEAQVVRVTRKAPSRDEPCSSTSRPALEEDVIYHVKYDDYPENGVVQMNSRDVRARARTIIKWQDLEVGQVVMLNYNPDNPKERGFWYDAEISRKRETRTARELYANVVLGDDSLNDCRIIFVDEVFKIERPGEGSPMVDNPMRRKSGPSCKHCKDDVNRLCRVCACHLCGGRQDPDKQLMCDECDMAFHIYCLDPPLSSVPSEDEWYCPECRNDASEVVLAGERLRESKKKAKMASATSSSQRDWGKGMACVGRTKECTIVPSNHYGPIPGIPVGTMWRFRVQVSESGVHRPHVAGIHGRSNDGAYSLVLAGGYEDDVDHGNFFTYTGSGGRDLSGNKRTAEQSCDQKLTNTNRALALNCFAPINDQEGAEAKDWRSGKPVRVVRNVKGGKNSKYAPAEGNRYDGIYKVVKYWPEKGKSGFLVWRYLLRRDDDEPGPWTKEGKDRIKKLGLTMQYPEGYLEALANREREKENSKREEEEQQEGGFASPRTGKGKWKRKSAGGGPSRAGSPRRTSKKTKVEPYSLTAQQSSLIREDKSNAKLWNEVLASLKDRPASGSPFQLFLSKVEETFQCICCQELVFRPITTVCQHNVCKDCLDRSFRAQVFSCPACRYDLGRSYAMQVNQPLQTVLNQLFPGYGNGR
DNMT1 block – blocks human DNA methyltransferase DNMT1; P26358; 360,000 tested, 0.83% active; inhibition (reported as % activation of signal), % at 10 µM; DNMT1 molecular beacon, Hinp1I cleavage, fluorescence; in the data active = inhibition above about 50%
LEDGF integ inh – blocks HIV-1 LEDGF/p75-dependent DNA integration | TR-FRET IN-LEDGF/p75 DNA integration, Eu/Cy5 | AID 743269 | 370,000 tested, 0.64% active | inhibition, % at 3.7 µM;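 active = inhibition above the screen-wide mean plus 3 SD, cut at about 13% in these data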;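 also: signal is the Cy5 over europium emission ratio at 671 and 618 nm; 0% = plate median of compound wells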
MBD2 inh – MBD2-methylated oligo binding inhibition; inhibition, % at 4.4 µM; Q9UBB5; TR-FRET, MBD2 binding to methylated oligonucleotide; 370,000 tested, 0.31% active; in the data active = inhibition above about 13%
rCAG RNA binder – molecules binding r(CAG) RNA repeats; r(CAG) RNA repeat, TO-PRO-1 dye displacement fluorescence; inhibition, % at 3 µM; 370,000 tested, 1.3% active; AID 651821;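 active = inhibition above the plate cutoff, the mean of all test compounds on that plate plus 3 SD, cut at about 35% in these data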;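 also: 0% = DMSO alone and 100% = 100 µM mitoxantrone as full dye displacement; higher means more dye released from RNA so lower well fluorescence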
rCAG binder conf – r(CAG) RNA repeat binding, confirmation | shares compounds with rCAG RNA binder | TO-PRO-1 dye displacement fluorescence | inhibition, % at 3 µM | 4,300 tested, 70% active;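 active = inhibition above a per-plate cutoff, the mean inhibition of sample wells plus 3 SD, cut at about 35% in these data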;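 also: loss of TO-PRO-1 fluorescence as compound displaces dye from 1x1 AA loop RNA; 0% = DMSO only wells and 100% = 100 µM mitoxantrone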
dCAG dye counter – disrupts DNA CAG TO-PRO-1 complex, flagging rCAG hits; shares compounds with rCAG RNA binder; d(CAG) DNA oligo TO-PRO-1 dye displacement, fluorescence; inhibition, % at 3 µM; 4,300 tested, 94% active; AID 652068;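 active = inhibition above its plate's cutoff, the mean test-well inhibition plus 3 SD, cut at about 4.8% in these data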;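 also: 0% = DNA dye mix with DMSO and 100% = 100 µM mitoxantrone; hits displace the dye from DNA and so lower well fluorescence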
DNA CAG DR – disrupts DNA CAG TO-PRO-1 complex in dose response; shares compounds with rCAG RNA binder; DNA CAG/GTC duplex TO-PRO-1 dye displacement fluorescence; IC50, µM; 250 tested, 20% active; in the data active = IC50 below about 10 µM
Numbers without * were called inactive; i = inactive; x = not tested or not shown.

SMILES	PG9 binder	UHRF1 binding	DNMT1 block	LEDGF integ inh	MBD2 inh	rCAG RNA binder	rCAG binder conf	dCAG dye counter	others
O=C(Nc1ccccn1)C1CCN(c2ncnc3c2nc2n3CCCCC2)CC1	-3	-3	-2	2	0	-6	x	x
O=C(NC1CCCCN(Cc2cccc(C(F)(F)F)c2)C1=O)c1ccc(F)cc1 (configuration not stated)	x	0	x	4	2	-3	x	x
CC(=O)NC(Cc1c[nH]c2ccccc12)C(=O)OCC(=O)N1CCN(S(=O)(=O)c2ccc(Cl)cc2)CC1 (configuration not stated)	-1	0	-1	-7	3	3	x	x
COc1cc(C)ccc1S(=O)(=O)NC(=O)C1(C)CCN1C(=O)C1(c2ccc(Cl)cc2)CCC1 (configuration not stated)	-1	1	1	2	-1	42*	30	5.4*
CC1=Nc2ccccc2/C1=C/c1nc(-c2ccc(C)s2)oc1O	-3	0	15	4	1	46*	42*	22*
COCCNC(=O)/C(C#N)=C/c1c(N2CCCCCC2)nc2ccccn2c1=O	0	-7	0	3	-9	1	x	x
Cc1ccccc1-n1c(C)cc(/C=N/Nc2ccc([N+](=O)[O-])cn2)c1C	0	-4	2	2	3	6	x	x
O=C(O)CCCc1ccc2ccc3cccc4ccc1c2c34	-1	2	0	-1	3	47*	27	7.5*
CCCCNC(=O)CSc1nc2c(sc(=S)n2-c2cc(Cl)ccc2OC)c(=O)[nH]1	-2	1	-1	0	0	44*	43*	12*
COc1ccc(-n2c(O)c(/C=N/NS(=O)(=O)c3ccc(C)cc3)c3ccccc3c2=O)cc1OC	-3	-3	0	0	-1	66*	59*	24*
COc1ccc(-c2c(-c3cc(OC)cc(OC)c3)n(C)c3ccc(-c4ccc5[nH]ccc5c4)cc23)cc1	0	-1	-6	1	2	11	x	x
O=C(O)c1cccc(N/N=C(\N=Nc2ccccc2)c2ccccc2)c1	-3	-1	-2	-3	3	38*	53*	17*
CCOc1ccc(Br)cc1S(=O)(=O)Nc1cccc(S(=O)(=O)Nc2ccccc2C(=O)O)c1	-1	1	-15	-5	3	78*	83*	48*
Cc1ccc(CNC(=O)C(C)OC(=O)c2ccco2)cc1 (configuration not stated)	4	6	4	3	7	56*	2	-1
Cc1ccc(-c2csc(NC(=O)CSc3nnc4c(n3)[nH]c3ccccc34)n2)cc1	0	0	-3	1	-2	35*	29	18*
O=C(O)COc1ccccc1/C=N/NC(=O)CSc1nc2ccccc2n1Cc1ccc(Cl)cc1	-2	-3	-2	1	0	60*	76*	35*
O=S(=O)(Nc1cccc(S(=O)(=O)N2CCOCC2)c1)c1ccc(Cl)s1	-3	5	3	-2	4	8	x	x
CCCCCC(=O)Nc1nc(C)c(-c2csc(Nc3cc(Cl)ccc3OC)n2)s1	0	-4	-37	0	2	39*	27	13*
Cc1ccc(-c2csc(NC(=O)c3ccc(F)cc3)c2C(=O)O)cc1	1	2	-1	7	0	63*	39*	8.8*
CCCCc1ccc(CC(=O)Nc2cc(S(=O)(=O)N3CCOCC3)ccc2O)cc1	0	2	6	-2	-2	48*	51*	16*
CCCOc1cccc(-c2cc(C(=O)NNC(=S)NCC)c3ccccc3n2)c1	-2	-3	-6	-5	7	58*	56*	20*
Cc1ccc(-c2nnc(SCC(=O)Nc3ccc(OCc4ccccc4)cc3)n2-c2ccc(Cl)cc2)cc1	x	0	x	1	-2	6	x	x
O=C(Nc1nc(Cc2ccccc2)c(Cc2ccccc2)n1Cc1ccccc1)c1ccccc1	x	-3	x	5	1	8	x	x
O=C(NC(=S)NNC(=O)c1cc2ccccc2cc1O)c1ccco1	0	-4	-3	6	-3	67*	53*	17*
CC1CCc2c(sc3ncn(CCO)c(=O)c23)C1 (configuration not stated)	0	1	-3	2	-5	-2	x	x
SMILES	PG9 binder	UHRF1 binding	DNMT1 block	LEDGF integ inh	MBD2 inh	rCAG RNA binder	rCAG binder conf	dCAG dye counter	others
OC(c1ccccc1)(c1nc(-c2cc(F)cc(F)c2)cs1)C(F)(F)F (configuration not stated)	0	10	3	0	2	0	x	x
O=C(OCc1cccc(F)c1)c1cc2ccccc2cc1O	-1	1	-1	-1	-1	3	x	x
Nc1cccc2[nH]c(C(F)(F)F)nc12	-2	2	-12	8	-1	70*	61*	33*
CC1(C(=O)NS(=O)(=O)c2cccc(Cl)c2)CCN1C(=O)CCc1ccc(Cl)cc1Cl (configuration not stated)	1	2	3	-6	0	54*	52*	16*
O=C(N/N=C/c1ccc([N+](=O)[O-])o1)c1cc(-c2ccncc2)nc2ccccc12	-5	-3	7	0	-3	19	x	x
CC(C(=O)NC(=O)NC1CCCCC1)N(C)CC(=O)Nc1ccc(F)c(F)c1F (configuration not stated)	0	0	2	-1	-1	-9	x	x
C[C@@H]1O[C@@H](n2c3ccc(Cl)cc3c3ccc4c5cc(Cl)ccc5[nH]c4c32)[C@H](O)[C@H](O)[C@H]1O	x	1	x	2	-1	62*	60*	42*
Cc1cc(NS(=O)(=O)c2ccc(NC(=O)CSc3nnc(-c4ccc(Cl)cc4)n3Cc3ccco3)cc2)nc(C)n1	x	-4	x	5	-8	38*	41*	14*
O=C(COCc1ccncc1)N1CCN(c2ccc(F)cc2Cl)CC1	x	1	x	3	-1	-1	x	x
O=C(O)CCC(=O)N1N=C(c2ccc(Br)cc2)CC1c1ccc(Br)cc1 (configuration not stated)	-2	0	-2	7	4	38*	51*	14*
O=C1NC[C@H](CCCCN2C[C@H](Cc3ccc(O)cc3)N(CCc3ccccc3)C(=O)C2=O)N(CC2CCCCC2)C1=O	0	0	x	0	2	4	x	x
COc1cccc(N(C(=O)c2cnccn2)C(C(=O)NC2CCCCC2)c2ccc(Cl)cc2)c1 (configuration not stated)	0	2	-2	0	4	-8	x	x
Cc1cccc(NC(=O)CN2C(=O)S/C(=C\c3ccc(O)c([N+](=O)[O-])c3)C2=O)c1	-1	1	-4	4	-6	83*	57*	20*

From PubChem
